# Reference: PubChem BioAssay (EPA / NIEHS)
# The source made the active and inactive calls. The calls were made as follows: active = hit-call score of the fitted dose curve at least 0.9, where 1 is the maximum; inconclusive = response in the unintended direction; inactive = score below 0.9.
# Molecular target: rat CYP2C11, Cyp2c11 (gene 29277) (UniProt P08683)
# Assay: NVS_ADME_rCYP2C11: NovaScreen (NVS) CYP450-related Enzyme Activity (ADME) Assay for rat CYP2C11 (AID 2283118)
# Method: NVS_ADME_rCYP2C11 is a biochemical, single-readout assay that uses extracted gene-proteins in a cell-free assay. Measurements were taken 0.33 hour after chemical dosing in a 96-well plate.NVS_ADME_rCYP2C11 is one of one assay component(s) measured or calculated from the NVS_ADME_rCYP2C11 assay. It is designed to make measurements of enzyme activity, a form of enzyme reporter, as detected with fluorescence intensity signals by Fluorescence technology.Data from the assay component NVS_ADME_rCYP2C11 was analyzed into 1 assay endpoint. This assay endpoint, NVS_ADME_rCYP2C11, was analyzed in the positive analysis fitting direction relative to Acetonitrile as the negative control and baseline of activity. Using a type of enzyme reporter, loss-of-signal activity can be used to understand changes in the enzymatic activity as they relate to the gene Cyp2c11. Furthermore, this assay endpoint can be referred to as a primary readout, because this assay has produced multiple assay endpoints where this one serves a enzymatic activity function. To generalize the intended target to other relatable targets, this assay endpoint is annotated to the cyp intended target family, where the subfamily is xenobiotic metabolism.
# Binding assays used specific radioligands (tritiated, iodinated) with non-radioactive competitive displacement ligands in agonist or antagonist protocols (as indicated) and various reference compounds and inhibitors to titrate specific binding to receptors and transporters. Most enzyme assays (CYPs, kinases, phosphatases, proteases, HDACs) used recombinant protein and specific substrates (fluorescence mostly, some colorimetric and radioactive) and inhibitors, followed by a biochemical separation of substrate and product. All assays for the biochemical HTS were initially run in duplicate at a single concentration (10 uM for CYP450 assays and 25 uM for all others). […] Each assay was run with positive and negative controls, and concurrent controls on every plate. The follow-up (secondary) screen tested active chemical-pairs in concentration series, as well as a few additional assays not tested in the primary screen, some selected negative inactives, and several cases re-run in the concentration series for confirmatory purposes.
# Sequence of rat CYP2C11, Cyp2c11 (gene 29277) (P08683 whole entry, looked up): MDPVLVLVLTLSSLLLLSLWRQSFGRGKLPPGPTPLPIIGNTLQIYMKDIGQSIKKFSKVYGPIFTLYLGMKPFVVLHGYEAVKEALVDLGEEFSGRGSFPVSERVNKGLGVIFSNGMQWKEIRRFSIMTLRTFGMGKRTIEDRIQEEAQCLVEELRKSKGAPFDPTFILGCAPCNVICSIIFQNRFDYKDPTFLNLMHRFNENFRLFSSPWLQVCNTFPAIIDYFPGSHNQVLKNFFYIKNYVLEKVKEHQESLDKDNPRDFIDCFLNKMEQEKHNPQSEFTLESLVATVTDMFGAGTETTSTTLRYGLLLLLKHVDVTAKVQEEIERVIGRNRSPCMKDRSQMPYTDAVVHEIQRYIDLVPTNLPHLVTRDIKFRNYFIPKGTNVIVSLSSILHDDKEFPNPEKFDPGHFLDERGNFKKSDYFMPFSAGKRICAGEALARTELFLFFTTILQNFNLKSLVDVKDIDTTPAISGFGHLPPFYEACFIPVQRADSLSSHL
Compound,AC50,outcome
CCNP(=S)(OC)O/C(C)=C/C(=O)OC(C)C (configuration not stated),1240 nM (active),–
CC(C)(C)C(=O)C(Oc1ccc(Cl)cc1)n1cncn1 (configuration not stated),4290 nM (active),–
CCCCC(C#N)(Cn1cncn1)c1ccc(Cl)cc1 (configuration not stated),2390 nM (active),–
CCOc1cc(C(C)(C)C)ccc1C1COC(c2c(F)cccc2F)=N1 (configuration not stated),10000 nM (active),–
CCCCC(O)(Cn1cncn1)c1ccc(Cl)cc1Cl (configuration not stated),1850 nM (active),–
CCN(CC)C(=O)C(C)Oc1cccc2ccccc12 (configuration not stated),951 nM (active),–
COc1ccc(-c2ccccc2)cc1NNC(=O)OC(C)C,–,inactive
COP(=S)(OC)SCn1nnc2ccccc2c1=O,419 nM (active),–
CC1(C)CCC(=Cc2ccc(Cl)cc2)C1(O)Cn1cncn1 (configuration not stated),384 nM (active),–
CO/N=C(/C1=NOCCO1)c1ccccc1Oc1ncnc(Oc2ccccc2Cl)c1F,779 nM (active),–
CC(C)N1C(=O)N(c2ccccc2)CSC1=NC(C)(C)C,3970 nM (active),–
COP(=S)(OC)Oc1ccc([N+](=O)[O-])c(C)c1,392 nM (active),–
